Measurements from PubChem BioAssay (NCATS).
Results filed as inconclusive are left out. Activity calls are given as the source filed them. Calls follow the shape of the dose curve; as a rule, active = well fitted curve in the direction sought with a large enough effect; inconclusive = small, poorly fitted or top-dose-only effect, or another doubt; inactive = no such curve, though single readings can be large; an effect the other way counts as inactive or inconclusive.

Columns and labels:
[1] = Cellular Toxicity (caspase-3) Renal Proximal Tubule (AID 667); settings: renal proximal tubule cells; at 91.7 µM (top of the series), primary cells freshly taken from rat, solvent-only wells 0%, staurosporine 100% unless noted;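 also: cells exposed to compound for 16 hours at 37 °C before detection; 0% = DMSO basal and 100% = 10 µM staurosporine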
Method in brief: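 Primary rat proximal tubule cells, 1000/well, 5 h plating at 37 °C, then compound 16 h at 37 °C. Caspase-Glo 3/7 reagent, 1 h RT, luminescence. Normalized to DMSO (basal) and 10 uM staurosporine (100%); Hill-fit AC50.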

[2] = Cell Viability - LYMP2-001 (AID 921); settings: LYMP2-001 lymphoblastoid cell viability; series mostly up to 92.2 µM;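 also: 0% = DMSO only and full inhibition = tetraoctylammonium bromide control wells; nearly all actives have a fitted effect of over 70% in size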
Method in brief: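 Human lymphoblastoid cells (Coriell), 2500 per well, were preincubated 5 hr at 37 C, then exposed to compounds in complete medium for 24 hr at 37 C. Cellular ATP was read by CellTiter-Glo luminescence; AC50 from Hill fits of concentration-response data.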

[3] = MultiTox-Fluor Cytotoxicity Assay - LYMP1-001 - Dead Cells (AID 946); settings: LYMP1-001 lymphoblastoid cells, dead-cell protease fluorescence; series mostly up to 92.2 µM;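 also: 0% = DMSO and 100% = tetraoctylammonium bromide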
Method in brief: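 In this qHTS, 15 uM tetraoctylammonium bromide defined 100% and DMSO defined basal activity. Lymphoblastoid cells (LYMP1-001, 2500 per well) received compound for 16 hr at 37 C before a fluorogenic dead-cell substrate readout at 485/520 nm.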

[4] = MultiTox-Fluor Cytotoxicity Assay - LYMP1-001 - Live Cells (AID 947); settings: LYMP1-001 lymphoblastoid cells, live-cell protease fluorescence viability; series mostly up to 92.2 µM;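 also: 0% = DMSO only and full inhibition = tetraoctylammonium bromide control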
[5] = Cell Viability - LYMP1-002 - Assay at 16 hr (AID 948); settings: LYMP1-002 lymphoblastoid cell viability; series mostly up to 92.2 µM;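 also: 0% = DMSO alone and full effect = 92 µM tetraoctylammonium bromide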
Method in brief: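 Human lymphoblastoid cells (LYMP1-002), 2500/well, were preincubated 5 hr at 37 C, then exposed to compounds for 16 hr at 37 C in complete medium. Cellular ATP was read by CellTiter-Glo luminescence after 30 min at room temperature; AC50 from Hill fits.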

[6] = MultiTox-Fluor Cytotoxicity Assay - LYMP1-002 - Live Cells (AID 955); settings: LYMP1-002 lymphoblastoid live-cell protease fluorescence viability; series mostly up to 46.1 µM; also: % is scaled to controls: 0 for no effect and ±100 for the full control effect
Method in brief: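 Cells were seeded at 2500 per well and incubated 5 hr. Compounds were then added for 16 hr at 37 C, followed by MultiTox-Fluor reagent for 60 min at room temperature and fluorescence reading of viable-cell protease signal.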

[7] = MultiTox-Fluor Cytotoxicity Assay - LYMP1-002 - Dead Cells (AID 960); settings: LYMP1-002 lymphoblastoid cells, dead-cell protease fluorescence; series mostly up to 46.1 µM;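 also: 0% = DMSO and 100% = tetraoctylammonium bromide; nearly all actives have a fitted effect of over 60% in size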
Method in brief: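 Cells were plated, rested 5 hr, then treated with compound dilution series for 16 hr at 37 C. After adding substrate reagent and 60 min at room temperature, dead-cell protease fluorescence gave concentration-response curves fitted by the Hill equation.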

[8] = MultiTox-Fluor Cytotoxicity Assay - LYMP1-003 - Dead Cells (AID 961); settings: LYMP1-003 lymphoblastoid cells, dead-cell protease fluorescence; series mostly up to 92.2 µM;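 also: 0% = DMSO and 100% = tetraoctylammonium bromide; nearly all actives have a fitted effect of over 70% in size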
Method in brief: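 Acute toxicity is scored as increased dead-cell protease activity in human lymphoblastoid LYMP1-003 cells after 16 h compound exposure in complete culture medium. Activity is normalized to DMSO basal and 15 uM tetraoctylammonium bromide as full response.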

[9] = MultiTox-Fluor Cytotoxicity Assay - LYMP1-003 - Live Cells (AID 962); settings: LYMP1-003 lymphoblastoid cells, MultiTox-Fluor live-cell protease fluorescence; series mostly up to 92.2 µM;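 also: 0% = DMSO only and full loss = 92 µM tetraoctylammonium bromide; cytotoxic hits lower the live-cell protease signal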
Method in brief: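 Acute cytotoxicity is scored as a drop in live-cell protease activity in human lymphoblastoid LYMP1-003 cells after 16 hr compound exposure at 37 C. AC50 values come from Hill-equation modelling of concentration-response data.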

[10] = Cell Viability - LYMP1-003 - Assay at 24 hr (AID 963); settings: LYMP1-003 lymphoblastoid cell viability; series mostly up to 92.2 µM;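 also: plate controls were DMSO only for no effect and tetraoctylammonium bromide positive control for full effect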
Method in brief: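 Cytotoxicity is scored as a concentration-dependent fall in ATP-linked luciferase signal in human lymphoblastoid LYMP1-003 cells treated 24 hr at 37 C in complete culture medium.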

[11] = Cell Viability - LYMP1-003 - Assay at 40 hr (AID 964); settings: LYMP1-003 lymphoblastoid viability; series mostly up to 92.2 µM; also: % is scaled to controls: 0 for no effect and ±100 for the full control effect; nearly all actives have a fitted effect of over 60% in size
Method in brief: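 Luminescent ATP signal (CellTiter-Glo) served as the viability read-out after 40 hr compound treatment of human lymphoblastoid LYMP1-003 cells at 37 C. Decreases in ATP were fitted with the Hill equation to give AC50.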

[12] = Cell Viability - LYMP2-003 (AID 965); settings: LYMP2-003 lymphoblastoid cell viability; series mostly up to 92.2 µM;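 also: cells exposed to compounds for 24 h before reading; 0% = DMSO only and full effect = 92 µM tetraoctylammonium bromide; nearly all actives have a fitted effect of over 50% in size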
Method in brief: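 Human lymphoblastoid cells (2500/well) were pre-incubated 5 hr at 37 C, then exposed to compounds over a concentration range for 24 hr at 37 C. Intracellular ATP was read by CellTiter-Glo luminescence; AC50 came from Hill-equation fits.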

[13] = Cell Viability - LYMP2-004 (AID 966); settings: LYMP2-004 lymphoblastoid cell viability, qHTS; series mostly up to 92.2 µM;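 also: plate controls were DMSO only for no effect and tetraoctylammonium bromide control for full effect; nearly all actives have a fitted effect of over 65% in size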
Method in brief: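 qHTS cytotoxicity: human lymphoblastoid line, 24 hr compound treatment, 37 C, complete medium. Viability read as cellular ATP via luciferase luminescence; tetraoctylammonium bromide served as positive control.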

[14] = Cell Viability - LYMP2-005 (AID 967); settings: LYMP2-005 lymphoblastoid cell viability; series mostly up to 92.2 µM;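 also: plate controls were DMSO only for no effect and 92 µM tetraoctylammonium bromide control for full effect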
Method in brief: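 CellTiter-Glo luminescence (cellular ATP) read-out; LYMP2-005 lymphoblastoid cells, 2500/well, 5 h pre-incubation, then 24 h compound exposure at 37 C in complete medium. Tetraoctylammonium bromide positive control; AC50 by standard Hill fit.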

[15] = Cell Viability - LYMP2-009 (AID 968); settings: LYMP2-009 lymphoblastoid cell viability; series mostly up to 92.2 µM;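 also: 0% = DMSO alone and the full-kill end = tetraoctylammonium bromide at 92 µM; nearly all actives have a fitted effect of over 55% in size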
[16] = Cell Viability - LYMP2-011 (AID 969); settings: LYMP2-011 lymphoblastoid cells viability; series mostly up to 92.2 µM;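 also: 0% = DMSO only and full inhibition = 92 µM tetraoctylammonium bromide; nearly all actives have a fitted effect of over 60% in size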
Method in brief: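 In this qHTS cytotoxicity format, compounds are tested across concentrations on human lymphoblastoid cells in complete medium for 24 hours at 37 C. Viability is taken as cellular ATP measured by luciferase luminescence.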

[17] = Cell Viability - LYMP2-013 (AID 970); settings: LYMP2-013 lymphoblastoid cells viability; series mostly up to 92.2 µM;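 also: 0% = DMSO only and full inhibition = tetraoctylammonium bromide control; nearly all actives have a fitted effect of over 55% in size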
Method in brief: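 Cytotoxicity is scored as a concentration-dependent drop in intracellular ATP in human lymphoblastoid cells after 24 hr compound exposure at 37 C. ATP is quantified by luciferase luminescence, and AC50 values come from Hill-equation modeling.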

[18] = Cell Viability - LYMP2-015 (AID 971); settings: LYMP2-015 lymphoblastoid cell viability; series mostly up to 92.2 µM;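 also: 0% = DMSO only and full effect = 92 µM tetraoctylammonium bromide; nearly all actives have a fitted effect of over 55% in size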
Method in brief: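 Cells are seeded at 2500 per well and incubated 5 hr at 37 C. Compounds are added across a concentration series for 24 hr at 37 C. CellTiter-Glo is added, and luminescence is read after 30 min at room temperature.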

[19] = Cell Viability - LYMP2-017 (AID 972); settings: LYMP2-017 lymphoblastoid cell viability; series mostly up to 92.2 µM; also: % is scaled to controls: 0 for no effect and ±100 for the full control effect; nearly all actives have a fitted effect of over 55% in size
Method in brief: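 Cytotoxicity is scored as a concentration-dependent drop in cellular ATP in a human lymphoblastoid line after 24 hr treatment at 37 C. Values are AC50s from Hill-equation modelling.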

[20] = Cell Viability - LYMP2-019 (AID 973); settings: LYMP2-019 lymphoblastoid cell line viability; series mostly up to 92.2 µM
Method in brief: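 Cytotoxicity is scored as a concentration-dependent drop in cellular ATP after cells (2500/well) receive compound for 24 hr at 37 C. Tetraoctylammonium bromide serves as positive control.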

[21] = Cell Viability - LYMP2-021 (AID 974); settings: LYMP2-021 lymphoblastoid cells viability; series mostly up to 92.2 µM
Method in brief: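 Loss of cellular ATP, measured with a luciferase-based CellTiter-Glo readout, serves as the toxicity signal in human lymphoblastoid cells treated for 24 hours at 37 C. Potency is reported as AC50 from a standard Hill model.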

[22] = Cell Viability - LYMP2-023 (AID 975); settings: LYMP2-023 lymphoblastoid cell viability; series mostly up to 92.2 µM
Method in brief: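 Steps: seed 2500 human lymphoblastoid cells per well, incubate 5 hr at 37 C, add compound for 24 hr at 37 C, add CellTiter-Glo, hold 30 min at room temperature, read luminescence. AC50 derived by Hill modelling.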

[23] = Cell Viability - LYMP2-025 (AID 976); settings: LYMP2-025 lymphoblastoid cell viability; series mostly up to 92.2 µM;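 also: plate controls were DMSO only for no effect and tetraoctylammonium bromide control for full effect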
Method in brief: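 Acute cytotoxicity is scored as a concentration-dependent fall in intracellular ATP, measured by luciferase luminescence, in human lymphoblastoid LYMP2-025 cells exposed to compound for 24 hours at 37 C. AC50 values come from standard Hill fits.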

[24] = Cell Viability - LYMP2-002 (AID 977); settings: LYMP2-002 lymphoblastoid cell viability, qHTS; series mostly up to 92.2 µM;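 also: plate controls were DMSO only for no effect and 92 µM tetraoctylammonium bromide for full effect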
Method in brief: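 Human lymphoblastoid cells, 2500/well, complete medium; 5 h 37 C settle; compound 24 h 37 C; CellTiter-Glo, 30 min RT; luminescence. Decrease in ATP = cytotoxicity; AC50 via Hill equation.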

[25] = Cell Viability - LYMP2-006 (AID 978); settings: LYMP2-006 lymphoblastoid cell viability, qHTS; series mostly up to 92.2 µM; also: % is scaled to controls: 0 for no effect and ±100 for the full control effect; nearly all actives have a fitted effect of over 60% in size
Method in brief: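 Human lymphoblastoid cells, 2500 per well, were preincubated 5 hr at 37 C, then exposed to compounds for 24 hr at 37 C in complete medium. Viability was read as intracellular ATP by CellTiter-Glo luminescence; AC50 from Hill-equation fits of qHTS concentration-response data.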

CCCOC(=O)c1ccccc1C(=O)OCCC
inactive: caspase-3 activation [1] 0.709% | Potency [2] | Potency [3] | Potency [4] | Potency [5] | outcome [6] | Potency [7] | Potency [8] | Potency [9] | Potency [10] | Potency [11] | Potency [12] | Potency [13] | Potency [14] | Potency [15] | Potency [16] | Potency [17] | Potency [18] | Potency [19] | Potency [20] | Potency [21] | Potency [22] | Potency [23] | Potency [24] | Potency [25]
